{"source": "PubChem BioAssay (NCATS)", "key": {"[1]": {"target": "Mitogen-activated protein kinase 10 (Mus musculus) (UniProt Q61831)", "assay": "JNK3 AlphaScreen Assay (AID 530; active = well fitted curve in either direction with a large enough effect, not every such curve was filed as active;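 also: kinase came from lysate of stimulated human HepG2 cells; signal reports phosphorylation of biotinylated GST-cJun 1-79 at Ser73 with 10 µM ATP; series mostly up to about 57 µM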)", "procedure,_shortened": "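qHTS format: compounds tested as titrations against IL-1beta/TNF-alpha-activated HepG2 lysate JNK3 with biotin-GST-cJun substrate and 10 uM ATP at room temperature. Loss of anti-phospho-cJun AlphaScreen signal indicates inhibition.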"}, "[2]": {"target": "Cytochrome P450 3A4 (Homo sapiens) (UniProt P08684)", "sequence (P08684 whole entry, looked up)": "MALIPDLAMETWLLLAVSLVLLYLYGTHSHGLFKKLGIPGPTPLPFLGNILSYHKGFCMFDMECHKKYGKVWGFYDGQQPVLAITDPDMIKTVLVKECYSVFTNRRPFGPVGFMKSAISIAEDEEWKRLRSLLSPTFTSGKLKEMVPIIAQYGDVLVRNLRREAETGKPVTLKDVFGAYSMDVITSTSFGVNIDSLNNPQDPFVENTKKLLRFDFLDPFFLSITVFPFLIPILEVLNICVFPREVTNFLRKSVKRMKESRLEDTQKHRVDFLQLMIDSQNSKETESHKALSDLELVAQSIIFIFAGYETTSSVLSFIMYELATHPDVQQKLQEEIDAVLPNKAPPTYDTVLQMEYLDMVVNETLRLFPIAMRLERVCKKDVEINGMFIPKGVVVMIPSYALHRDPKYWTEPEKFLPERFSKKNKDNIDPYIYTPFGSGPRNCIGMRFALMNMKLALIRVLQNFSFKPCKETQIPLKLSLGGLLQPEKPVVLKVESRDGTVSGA", "assay": "qHTS Assay for Activators of Cytochrome P450 3A4 (AID 885); also: nearly all actives have a fitted effect of over 65% in size", "procedure,_shortened": "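Steps: enzyme/substrate mix dispensed; compound added, 10 min RT; NADPH regeneration solution added, 60 min RT; luciferin detection buffer stops reaction; 20 min later luminescence measured.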"}, "[3]": {"assay": "Confirmation and Secondary Assay for Modulators of Hemoglobin Beta Chain Splicing at IVS2 654 locus (AID 910);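 also: HeLa cells stably carrying EGFP split by mutant beta-globin IVS2-654 intron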", "procedure,_shortened": "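HeLa cells stably expressing EGFP interrupted by β-globin IVS2-654 intron, seeded overnight in Opti-MEM/2% FCS, then treated 2 days at 37 °C. Restored splicing read as total peak GFP intensity per well by laser scanning cytometry (488 nm excitation, 500–520 nm emission); 500 nM antisense PNA as control.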"}, "[4]": {"assay": "Confirmation and Secondary Assay for Modulators of Hemoglobin Beta Chain Splicing at IVS2 705 locus (AID 930); also: series mostly up to about 46 µM", "procedure,_shortened": "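Secondary splice-site specificity test uses HeLa expressing CMV-driven EGFP interrupted by IVS2-705; cells were treated 2 days at 37C with 500 nM antisense PNA as positive control.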"}, "[5]": {"target": "Ubiquitin carboxyl-terminal hydrolase 1 (Homo sapiens) (UniProt O94782)", "sequence (O94782 whole entry, looked up)": "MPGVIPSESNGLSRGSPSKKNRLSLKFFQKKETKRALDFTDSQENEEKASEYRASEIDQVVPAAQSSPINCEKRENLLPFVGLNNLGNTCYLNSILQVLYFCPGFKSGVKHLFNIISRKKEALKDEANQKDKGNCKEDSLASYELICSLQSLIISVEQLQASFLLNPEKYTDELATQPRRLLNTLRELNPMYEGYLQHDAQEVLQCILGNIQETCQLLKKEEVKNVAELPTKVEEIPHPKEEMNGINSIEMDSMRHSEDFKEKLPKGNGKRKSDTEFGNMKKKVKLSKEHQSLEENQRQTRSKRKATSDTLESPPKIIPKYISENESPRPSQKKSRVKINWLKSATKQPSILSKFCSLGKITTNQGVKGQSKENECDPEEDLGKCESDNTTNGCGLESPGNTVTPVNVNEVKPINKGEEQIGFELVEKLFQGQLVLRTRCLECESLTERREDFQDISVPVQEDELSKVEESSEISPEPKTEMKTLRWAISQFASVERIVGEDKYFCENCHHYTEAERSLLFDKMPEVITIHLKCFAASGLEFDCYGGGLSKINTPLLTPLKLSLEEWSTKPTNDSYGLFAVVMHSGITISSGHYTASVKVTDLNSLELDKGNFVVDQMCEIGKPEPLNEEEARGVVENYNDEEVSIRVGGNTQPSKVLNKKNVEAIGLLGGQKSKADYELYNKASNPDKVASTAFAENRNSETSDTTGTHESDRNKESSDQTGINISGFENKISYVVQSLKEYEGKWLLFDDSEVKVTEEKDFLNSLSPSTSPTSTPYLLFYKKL", "assay": "Inhibitors of USP1/UAF1: Pilot qHTS (AID 504865);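 also: rhodamine fluorescence freed from ubiquitin-rhodamine substrate followed over time; top concentration of the series differs between compounds; nearly all actives have a fitted effect of over 35% in size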", "procedure,_shortened": "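USP1/UAF1 complex (1nM) preincubated with compound 15 min at room temperature, then Ub-Rho substrate (150nM final) added. Fluorescence read kinetically at 480/540 nm, 6 reads every 60 seconds. Buffer: 50mM HEPES pH 7.8, 0.5mM EDTA, 0.1 mg/ml BSA, 1mM TCEP, 0.01% Tween-20.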"}}, "note": "Inconclusive results are not listed. Where a call stands in place of a potency, no number is given. Active and inactive are the calls of the source. Unless noted, calls follow the shape of the dose curve; as a rule, active = well fitted curve in the direction sought with a large enough effect; inconclusive = small, poorly fitted or top-dose-only effect, or another doubt; inactive = no such curve, though single readings can be large; an effect the other way counts as inactive or inconclusive."}
{"smiles": "CCCCCCN(C(=O)CCCCCN1C(=O)NC(c2ccc(-c3ccccc3)cc2)C(C(=O)OCc2ccccc2)=C1C)C(C(=O)NCCCC)c1ccc(OCC(=O)O)c(C(=O)O)c1", "note": "(centres undefined)", "values": [{"measurement": "outcome", "setting": "[1]", "result": "inactive"}]}
{"smiles": "CCCN1CC(CSC)C[C@H]2c3cccc4[nH]cc(c34)C[C@H]21", "note": "(some centres undefined)", "values": [{"measurement": "Potency", "setting": "[2]", "result": "inactive"}, {"measurement": "outcome", "setting": "[3]", "result": "inactive"}, {"measurement": "outcome", "setting": "[4]", "result": "inactive"}, {"measurement": "Potency", "setting": "[5]", "result": "inactive"}]}
{"smiles": "COC(=O)[C@@]1(Cc2ccc(OC)cc2)[C@H]2c3cc(C(=O)N(C)C)n(Cc4ccc(C)o4)c3C[C@H]2CN1C(=O)c1ccccc1", "values": [{"measurement": "outcome", "setting": "[1]", "result": "inactive"}]}
{"smiles": "COc1ccc2nc3c(c(-c4ccccc4)c2c1)CCC3", "values": [{"measurement": "outcome", "setting": "[1]", "result": "inactive"}]}
{"smiles": "Oc1ccc2c(c1)OCC1c3cc4c(cc3OC21)OCO4", "note": "(centres undefined)", "values": [{"measurement": "Potency", "setting": "[2]", "result": "inactive"}, {"measurement": "outcome", "setting": "[3]", "result": "inactive"}, {"measurement": "outcome", "setting": "[4]", "result": "inactive"}, {"measurement": "Potency", "setting": "[5]", "result": "inactive"}]}
{"smiles": "COC(=O)Cn1c(C(=O)N2CCCC2)cc2c1C[C@H]1CN(C(=O)c3ccccc3)[C@@](Cc3ccccc3)(C(=O)OC)[C@@H]21", "values": [{"measurement": "outcome", "setting": "[1]", "result": "inactive"}]}
{"smiles": "CCC[C@@H]1C[C@@]1(CCC)C(NP(=O)(c1ccccc1)c1ccccc1)c1ccc(Cl)cc1", "note": "(some centres undefined)", "values": [{"measurement": "outcome", "setting": "[1]", "result": "inactive"}]}
{"smiles": "CCCC[C@@H]1C[C@H]1C(NC(=O)c1ccccc1)c1ccc(C(=O)OC)cc1", "note": "(some centres undefined)", "values": [{"measurement": "outcome", "setting": "[1]", "result": "inactive"}]}
{"smiles": "NC(N)=Nc1nc(CSCC/C(N)=N\\S(N)(=O)=O)cs1", "values": [{"measurement": "outcome", "setting": "[3]", "result": "inactive"}, {"measurement": "outcome", "setting": "[4]", "result": "inactive"}, {"measurement": "Potency", "setting": "[5]", "result": "inactive"}]}
{"smiles": "CCCC[C@@H]1C[C@H]1C(NC(=O)c1ccccc1)c1ccc(C(F)(F)F)cc1", "note": "(some centres undefined)", "values": [{"measurement": "outcome", "setting": "[1]", "result": "inactive"}]}
{"smiles": "COC(=O)C1(Cc2ccccc2)C=C2C(=C(c3ccccc3)C(=O)C2C)CN1", "note": "(centres undefined)", "values": [{"measurement": "outcome", "setting": "[1]", "result": "inactive"}]}
{"smiles": "C[N+]1(C)C2CC(OC(=O)C(CO)c3ccccc3)CC1C1OC12", "note": "(centres undefined)", "values": [{"measurement": "outcome", "setting": "[3]", "result": "inactive"}, {"measurement": "Potency", "setting": "[5]", "result": "inactive"}]}
{"smiles": "COC(=O)[C@@]1(Cc2ccc(OC)cc2)[C@H]2c3cc(C(=O)N(C)C)n(Cc4ccc(S(C)(=O)=O)cc4)c3C[C@H]2CN1C(=O)c1ccccc1", "values": [{"measurement": "outcome", "setting": "[1]", "result": "inactive"}]}
{"smiles": "CCc1c2c(nc3ccc(OC)cc13)OC(CC)C2", "note": "(centres undefined)", "values": [{"measurement": "outcome", "setting": "[1]", "result": "inactive"}]}
{"smiles": "COc1cc(C2c3cc4c(cc3C(OC3OC5COC(C)O[C@@H]5C(O)C3O)C3COC(=O)C23)OCO4)cc(OC)c1O", "note": "(some centres undefined)", "values": [{"measurement": "outcome", "setting": "[3]", "result": "inactive"}, {"measurement": "outcome", "setting": "[4]", "result": "inactive"}, {"measurement": "Potency", "setting": "[5]", "result": "inactive"}]}
{"smiles": "COC(=O)[C@@]1(Cc2ccccc2)[C@H]2c3cc(C(=O)N4CCCC4)n(CCO)c3C[C@H]2CN1C(=O)c1ccccc1", "values": [{"measurement": "outcome", "setting": "[1]", "result": "inactive"}]}
{"smiles": "CCCC[C@H]1C[C@@H]1[C@@H]1N(C(C)=O)[C@H](c2cccc(OC)c2)CC12CC2", "values": [{"measurement": "outcome", "setting": "[1]", "result": "inactive"}]}
{"smiles": "CC(C)=C1C(=O)C(c2ccccc2)=C2CN3C(=O)N(CCc4ccccc4)C(=O)[C@]3(C)[C@H]21", "values": [{"measurement": "outcome", "setting": "[1]", "result": "inactive"}]}
